The AC50 is the concentration giving half of the maximal activity seen.

Results on seven compounds are retold here after PubChem BioAssay (EPA / NIEHS).

Active and inactive are the calls of the source. The calls were made as follows: active = hit-call score of the fitted dose curve at least 0.9, where 1 is the maximum; inactive = score below 0.9.

Assay [1] can be described thus: ATG_CRE_CIS: Attagene CIS-FACTORIAL HepG2 Assay for human cAMP Responsive Element (CRE) binding protein 3 (AID 2282926). Particulars: HepG2 CRE cis-reporter, Attagene multiplexed mRNA; actives raise or lower the signal. The method in brief: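 Human liver HepG2, transient MRTU transfection, 24 h compound exposure. Total RNA → oligo(dT) RT → PCR → 6-FAM primer extension → HpaI cut → CE. Activity called both directions vs DMSO.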

Assay [2] addresses CCAAT/enhancer-binding protein beta (Homo sapiens) (UniProt P17676). Nature of the assay: ATG_C_EBP_CIS: Attagene CIS-FACTORIAL HepG2 Assay for human CCAAT/Enhancer Binding Protein (C/EBP) beta (AID 2282927). As to conditions: HepG2 Attagene cis-factorial transcription factor reporter; actives raise or lower the signal. The essentials: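 Endogenous C/EBPb-driven reporter transcripts measured in transfected human HepG2 cells at 24 h via RT-PCR and capillary electrophoresis of labelled fragments. Activity fitted in both directions relative to DMSO baseline.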

Assay [3] can be described thus: ATG_CMV_CIS: Attagene CIS-FACTORIAL HepG2 Assay for human CMV (Internal Marker) (AID 2282928).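 Also: endpoint acts as a background internal control marker rather than a target.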 As to conditions: HepG2 CMV promoter reporter, transcription factor profiling; actives raise or lower the signal. The method in brief:
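Endogenous transcription factor activity read in HepG2 via transfected cis-promoter reporter units. After 24 h dosing, reporter mRNA measured by RT-PCR/capillary electrophoresis; gain or loss of signal fit relative to DMSO.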

Assay [4] is described as follows: ATG_DR4_LXR_CIS: Attagene CIS-FACTORIAL HepG2 Assay for human Liver X Receptor (LXR), DR4 submotif (AID 2282929). As to conditions: HepG2 Attagene DR4 cis-reporter, mRNA transcription; actives raise or lower the signal. The method in brief: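 HepG2, transient MRTU transfection, cis-element (DR4) promoter; 24 h compound exposure; total RNA → oligo(dT) RT → PCR → 6-FAM primer extension → HpaI cut → CE. Gain/loss vs DMSO, bidirectional fit.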

Assay [5] concerns the target Aryl hydrocarbon receptor (Homo sapiens) (UniProt P35869). The assay is described as follows: ATG_Ahr_CIS: Attagene CIS-FACTORIAL HepG2 Assay for human Aryl Hydrocarbon Receptor (Ahr) (AID 2282930). Particulars: HepG2 AhR cis-factorial reporter transcription; actives raise or lower the signal. The essentials: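 Reporter mRNA levels, quantified by RT-PCR and fluorescent capillary electrophoresis, reflect endogenous AhR transcriptional activity in HepG2 cells carrying transfected cis-promoter reporter constructs. Readout at 24 h post-dose; gain or loss fitted against DMSO baseline.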

Assay [6] in a line: ATG_AP_1_CIS: Attagene CIS-FACTORIAL HepG2 Assay for human Activator Protein 1 (AP-1) (AID 2282931). As to conditions: HepG2 Attagene cis-factorial AP-1 reporter mRNA; actives raise or lower the signal. The method in brief: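 Transient MRTU transfection of HepG2 → 24 h chemical treatment → RNA isolation, RT-PCR, 6-FAM labelling, HpaI digest → capillary electrophoresis. Fit: bidirectional, DMSO negative control.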

Assay [7] is described as follows: ATG_AP_2_CIS: Attagene CIS-FACTORIAL HepG2 Assay for human Activator Protein 2 (AP-2) (AID 2282932). Particulars: HepG2 AP-2 cis-reporter, Attagene transcription factor profiling; actives raise or lower the signal. The essentials: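 Step one: transient transfection of HepG2 with reporter transcription units. Step two: 24 h chemical exposure. Step three: RNA extraction, RT-PCR, labelled fragment analysis by capillary electrophoresis; DMSO serves as baseline.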

Assay [8] can be described thus: ATG_BRE_CIS: Attagene CIS-FACTORIAL HepG2 Assay for human Bone Morphogenetic Protein (BMP) Response Element (BRE) (AID 2282933). Particulars: HepG2 BMP response element reporter, Attagene transcription factor profiling; actives raise or lower the signal. The method in brief: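 Endogenous transcription factor activity at a BMP response element was monitored in transfected HepG2 cells 24 h after dosing. Fluorescent RT-PCR products were resolved by capillary electrophoresis, and activity was fitted in both directions versus DMSO.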

Assay [9] deals with Transcription factor E2F1 (Homo sapiens) (UniProt Q01094). Nature of the assay: ATG_E2F_CIS: Attagene CIS-FACTORIAL HepG2 Assay for human E2F Transcription Factor 1 (AID 2282935). As to conditions: HepG2 Attagene cis-reporter, E2F reporter RNA transcripts; actives raise or lower the signal. The essentials:
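Total RNA from 24 h-treated, reporter-transfected HepG2 cells undergoes DNase I treatment, oligo(dT) reverse transcription, PCR and 6-FAM primer extension before capillary electrophoresis.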

The nature of assay [10]: APR_HepG2_P-H2AX_72hr: Apredica 72-hour HepG2 Assay for H2AX Phosphorylation (AID 2282916).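 Also: phospho-histone H2A.x immunostain intensity per cell marking DNA damage.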 Particulars: imaging, actives raise or lower the signal. The essentials: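 Following 72 hr treatment with 0.39–200 uM compound, HepG2 cells were formaldehyde-fixed, permeabilized and stained for phospho-H2A.x; signal was measured by high-content imaging and fitted bidirectionally against DMSO controls.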

The nature of assay [11]: APR_HepG2_MitoMembPot_72hr: Apredica 72-hour HepG2 Assay for Mitochondrial Membrane Potential (AID 2282917). As to conditions: imaging, actives raise or lower the signal. The essentials: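 Membrane potential read by MitoTracker Red CMXRos (250 nM, 30 min, pre-fixation) fluorescence imaging of HepG2 after 72 hr exposure. Ten concentrations, 0.39–200 uM, duplicate wells, 0.5% DMSO; fitted in both directions against DMSO baseline.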

Assay [12] can be described thus: APR_HepG2_MitoticArrest_72hr: Apredica 72-hour HepG2 Assay for Mitotic Arrest (AID 2282918). As to conditions: high-content imaging, actives raise or lower the signal. The method in brief:
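Read-out is phospho-histone H3 immunofluorescence with Hoechst nuclear segmentation, imaged at 20x. Human HepG2 liver cells received ten concentrations (0.39–200 uM, final DMSO 0.5% v/v) for 72 hr before fixation. Gain or loss of signal was fitted relative to DMSO.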

A short description of assay [13]: APR_HepG2_MicrotubuleCSK_72hr: Apredica 72-hour HepG2 Assay for Microtubule CSK Stabilty (AID 2282919). As to conditions: HepG2 microtubule cytoskeleton, high-content imaging, actives raise or lower the signal. The method in brief:
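Read-out is tubulin fluorescence intensity from high-content imaging of HepG2 cells, with nuclei identified by Hoechst 33342. Treatment lasts 72 h at 0.39–200 uM, and curves are fitted bidirectionally against the DMSO negative control.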

A short description of assay [14]: APR_HepG2_StressKinase_72hr: Apredica 72-hour HepG2 Assay for Stress Kinase (AID 2282921). As to conditions: HepG2 stress kinase (phospho-c-Jun) imaging, actives raise or lower the signal. The method in brief:
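Fluorescence intensity of Cy3-tagged anti-phospho-c-Jun antibody, quantified per cell from Hoechst-defined nuclei across six images per well, served as the read-out following 72 h exposure (0.39–200 uM, 0.5% v/v DMSO).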

A short description of assay [15]: APR_HepG2_StressKinase_24hr: Apredica 24-hour HepG2 Assay for Stress Kinase (AID 2282922). As to conditions: HepG2 stress kinase (phospho-c-Jun) imaging, actives raise or lower the signal. The method in brief: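 HepG2, 24 hr dosing, 0.39–200 uM in duplicate, 0.5% DMSO; formaldehyde fix (3.7%), 0.5% Triton X-100; anti-phospho-c-Jun + Cy3 secondary, Hoechst counterstain; ArrayScan imaging; bidirectional curve fit vs DMSO baseline.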

Assay [16] is described as follows: APR_HepG2_p53Act_72hr: Apredica 72-hour HepG2 Assay for p53 Activation (AID 2282923).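 Also: average cellular p53 protein immunofluorescence intensity in HepG2 cells.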 Particulars: high-content imaging, actives raise or lower the signal. The method in brief:
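HepG2 monolayers receive test compounds in duplicate at ten concentrations (0.39 through 200 uM) for 72 hr. They are then formaldehyde-fixed, antibody-labelled for p53, Hoechst-stained and imaged, with activity fitted bidirectionally versus DMSO.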

Assay [17] can be described thus: APR_HepG2_MitoMass_72hr: Apredica 72-hour HepG2 Assay for Mitochondrial Mass (AID 2282924).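 Also: MitoTracker Red CMXRos stain intensity per cell imaged as mitochondrial mass.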 As to conditions: high-content imaging, actives raise or lower the signal. The method in brief:
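HepG2, 72 hr cmpd, 10 conc 0.39–200 uM in dup, DMSO 0.5% v/v. MitoTracker Red CMXRos 250 nM 30 min pre-fix; formaldehyde 3.7% fix 30 min RT. HCS imaging, gain/loss fit vs DMSO.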

Assay [18] is described as follows: APR_HepG2_NuclearSize_72hr: Apredica 72-hour HepG2 Assay for Nuclear Size (AID 2282925). As to conditions: high-content imaging, actives raise or lower the signal. The method in brief: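 HepG2; cpd 0.39–200 uM, 10 conc, duplicate; 72 h; DMSO 0.5% v/v; fix 3.7% formaldehyde 30 min RT; Triton permeabilization; Hoechst 2 ug/mL; HCS imaging 20x; nuclear diameter; gain/loss fit vs DMSO.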

Assay [19] deals with Retinoic acid receptor alpha (Homo sapiens) (UniProt P10276). Nature of the assay: ATG_DR5_RAR_CIS: Attagene CIS-FACTORIAL HepG2 Assay for human Retinoic Acid Receptor Alpha (RARE), DR5 submotif (AID 2282934).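 As to AC50: reporter responds to endogenous RAR alpha beta and gamma in HepG2 not RARA alone.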 Particulars: HepG2 Attagene cis-factorial RARE DR5 reporter, mRNA; actives raise or lower the signal. The essentials: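 Reporter transcripts from a DR5-regulated unit, measured via RT-PCR plus capillary electrophoresis, reflect endogenous RAR activity in transiently transfected human HepG2 liver cells. Exposure lasted 24 h; gain or loss of signal scored against DMSO.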
Chain of Retinoic acid receptor alpha (Homo sapiens) (P10276 whole entry, looked up): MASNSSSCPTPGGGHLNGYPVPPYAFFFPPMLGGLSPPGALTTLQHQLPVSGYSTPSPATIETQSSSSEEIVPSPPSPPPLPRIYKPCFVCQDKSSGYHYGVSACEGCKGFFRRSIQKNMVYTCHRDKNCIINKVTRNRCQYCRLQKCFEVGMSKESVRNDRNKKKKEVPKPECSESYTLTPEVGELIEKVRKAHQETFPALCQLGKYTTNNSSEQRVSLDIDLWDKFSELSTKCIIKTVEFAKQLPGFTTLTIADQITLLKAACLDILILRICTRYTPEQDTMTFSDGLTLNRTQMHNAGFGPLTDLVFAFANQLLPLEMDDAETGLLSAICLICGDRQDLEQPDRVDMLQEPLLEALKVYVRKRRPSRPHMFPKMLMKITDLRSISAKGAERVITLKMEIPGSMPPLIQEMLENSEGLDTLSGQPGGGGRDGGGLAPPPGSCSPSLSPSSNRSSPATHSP

Chain of Aryl hydrocarbon receptor (Homo sapiens) (P35869 whole entry, looked up): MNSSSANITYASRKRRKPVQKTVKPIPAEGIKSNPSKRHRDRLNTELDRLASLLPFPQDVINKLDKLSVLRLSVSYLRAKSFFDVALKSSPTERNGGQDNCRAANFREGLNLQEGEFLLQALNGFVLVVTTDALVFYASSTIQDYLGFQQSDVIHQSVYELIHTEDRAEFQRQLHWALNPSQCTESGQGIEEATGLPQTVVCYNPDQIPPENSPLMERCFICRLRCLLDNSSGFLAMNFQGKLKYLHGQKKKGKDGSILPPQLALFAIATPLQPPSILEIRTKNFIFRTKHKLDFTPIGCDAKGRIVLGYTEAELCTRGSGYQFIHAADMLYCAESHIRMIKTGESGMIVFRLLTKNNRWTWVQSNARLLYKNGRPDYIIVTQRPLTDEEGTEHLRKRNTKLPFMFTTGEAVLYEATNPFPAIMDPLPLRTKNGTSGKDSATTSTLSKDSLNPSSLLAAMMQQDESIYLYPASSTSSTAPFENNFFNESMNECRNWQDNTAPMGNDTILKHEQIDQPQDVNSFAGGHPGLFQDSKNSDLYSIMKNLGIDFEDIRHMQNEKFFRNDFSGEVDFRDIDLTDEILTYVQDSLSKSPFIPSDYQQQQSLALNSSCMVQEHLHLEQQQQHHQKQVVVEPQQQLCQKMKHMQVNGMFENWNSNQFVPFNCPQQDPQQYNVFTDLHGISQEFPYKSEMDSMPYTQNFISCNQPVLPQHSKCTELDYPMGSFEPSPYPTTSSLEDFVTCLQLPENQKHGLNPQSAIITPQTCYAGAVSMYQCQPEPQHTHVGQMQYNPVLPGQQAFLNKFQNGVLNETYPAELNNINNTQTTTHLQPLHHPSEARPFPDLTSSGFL
Chain of Transcription factor E2F1 (Homo sapiens) (Q01094 whole entry, looked up): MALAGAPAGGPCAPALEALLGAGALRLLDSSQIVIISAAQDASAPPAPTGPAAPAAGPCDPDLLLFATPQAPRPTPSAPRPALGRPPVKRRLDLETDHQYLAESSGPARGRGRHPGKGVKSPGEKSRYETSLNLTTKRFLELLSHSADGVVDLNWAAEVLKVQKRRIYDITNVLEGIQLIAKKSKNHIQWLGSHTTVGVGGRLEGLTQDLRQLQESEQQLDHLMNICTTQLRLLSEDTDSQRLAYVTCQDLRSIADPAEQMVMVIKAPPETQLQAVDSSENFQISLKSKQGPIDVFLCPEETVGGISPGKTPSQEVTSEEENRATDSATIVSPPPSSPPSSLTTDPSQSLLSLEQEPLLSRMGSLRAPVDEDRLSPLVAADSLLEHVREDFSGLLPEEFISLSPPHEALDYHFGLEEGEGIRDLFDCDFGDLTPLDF
Chain of CCAAT/enhancer-binding protein beta (Homo sapiens) (P17676 whole entry, looked up, the tested form may be a part): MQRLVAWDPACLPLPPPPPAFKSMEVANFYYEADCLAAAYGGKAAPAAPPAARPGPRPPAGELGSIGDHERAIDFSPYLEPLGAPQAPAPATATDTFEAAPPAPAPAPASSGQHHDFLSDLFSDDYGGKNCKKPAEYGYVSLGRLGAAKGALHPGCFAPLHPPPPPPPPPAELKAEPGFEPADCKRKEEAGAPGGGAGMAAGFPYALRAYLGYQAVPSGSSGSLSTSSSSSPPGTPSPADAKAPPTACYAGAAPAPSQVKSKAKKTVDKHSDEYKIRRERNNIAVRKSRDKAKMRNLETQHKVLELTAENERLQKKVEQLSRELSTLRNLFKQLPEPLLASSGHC

Take `Sc1ccccc1`: the compound was called inactive in assay [1], in assay [2], in assay [3], in [4], in assay [5] and in [6]. In addition, the result in [7], in assay [8] and in assay [9] was inactive.
Regarding `CC(c1ccc(O)cc1)(c1ccc(O)cc1)c1ccc(O)cc1`, the AC50 was 95.4 µM (active) in [10]; 105 µM (active) in [12]; 110 µM (active) in assay [16]; 170 µM (active) in assay [17]; 105 µM (active) in assay [18]; 8.32 µM (active) in assay [1]. Also, the AC50 in assay [3] is 20.2 µM (active); in [4], 7.38 µM (active); in [6] it was 17.9 µM (active); in [7], 18.1 µM (active); in assay [8], 18.3 µM (active). Moreover, the outcome in assay [11], in assay [13], in [14], in [15], in [2] and in assay [5] was inactive. Further, the result in assay [19] and in [9] was inactive.
As to `CCCN(CCC)N=O`, the compound was classed as inactive in [10], in assay [11], in [12], in assay [13], in [14] and in assay [15]. The call in assay [16], in assay [17], in [18], in [1], in assay [2] and in assay [3] was inactive. Further, the call in assay [4], in assay [5], in assay [6], in assay [7], in assay [19] and in [9] was inactive.
For `Clc1ccc(C(Cl)(Cl)Cl)cc1`, the compound was called inactive in assay [10], in assay [11], in assay [12], in assay [13], in assay [14] and in assay [15]. Besides, the compound was called inactive in [16], in [17], in assay [18], in assay [1], in assay [2] and in assay [3]. For the same compound, the result in assay [4], in assay [5], in assay [6], in assay [7], in [19] and in [9] was inactive.
With `ClC1=C(Cl)[C@]2(Cl)[C@@H]3[C@@H]4C[C@@H]([C@H]5O[C@@H]45)[C@@H]3[C@@]1(Cl)C2(Cl)Cl`, the half-maximal activity concentration (AC50) was 41 µM (active) in [10], 32.6 µM (active) in assay [12], 16.7 µM (active) in assay [4] and 0.571 µM (active) in [19]. Further, the result in assay [11], in [13], in [14], in assay [15], in assay [16] and in [17] was inactive. The compound was called inactive in assay [18], in [1], in assay [2], in assay [3], in assay [5] and in assay [6]. Besides, the result in assay [7], in assay [8] and in assay [9] was inactive.
As for `C=CC(=O)NCNC(=O)C=C`, the result in assay [10], in [11], in [12], in assay [13], in assay [14] and in assay [15] was inactive. In addition, the outcome in [16], in assay [17], in assay [18], in [1], in assay [2] and in assay [3] was inactive. Moreover, the compound was classed as inactive in assay [4], in assay [5], in [6], in [7], in assay [8] and in [19]. Further, the outcome in [9] was inactive.
`O=C(NC(=O)c1cc(F)c(F)cc1Cl)Nc1cc(F)ccc1N1CCC(C(=O)O)CC1`: the compound was classed as inactive in assay [10], in assay [11], in assay [12], in assay [13], in [14] and in [15]. In addition, the compound was classed as inactive in assay [16], in assay [17], in [18], in assay [1], in assay [2] and in assay [3]. For the same compound, the call in [4], in assay [5], in assay [6], in assay [7] and in assay [9] was inactive. Moreover, the AC50 in assay [19] is 4.16 µM (active).
